Shown are actives, neighbours in structure and some others; about 2.1% of the full set was active somewhere.
PfHsp40 yeast: rescue of PfHsp40-mediated yeast toxicity | S. cerevisiae expressing PfHsp40, growth rescue, ATP luminescence | AID 504582 | hit rate 0.68% among 340,000 | growth rescue, % at 12.5 µM; in the data active means growth rescue above about 28%, passing the limit was not always enough; inconclusive means no clear call, values can overlap the other calls;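 further: yeast W303a lacking pdr1 and pdr3 grown in galactose medium; growth measured after three days at 30 °C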
Sa ugtP lethal: compounds lethal to S. aureus RN4220 ugtP deletion mutant | growth inhibition, % (no concentration beside the values) | AID 1259309 | hit rate 0.54% among 330,000 | OD600 growth, 16 h; in the data active means growth inhibition above about 68%;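 further: plate controls were untreated wells for no effect and antibiotic for full effect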
PrPC surface inh: cell surface PrPC inhibition, primary TR-FRET screen; AID 720596; hit rate 0.43% among 370,000; TR-FRET read-out; inhibition, % at 13.8 µM; in the data active means inhibition above about 24%; further: 0% = median of the test wells and 100% = reference compound wells
CCHF vOTU inh: blocks the CCHF virus ovarian tumor domain protease | CCHFV vOTU protease, Pep-AMC fluorescence | inhibition, % at 11.5 µM | hit rate 0.55% among 370,000; in the data active means inhibition above about 30%; further: 0% = vehicle wells with enzyme and 100% = no enzyme wells
RN4220 kill: kills Staphylococcus aureus RN4220 | inhibition, % (no concentration beside the values) | hit rate 0.33% among 330,000 | S. aureus RN4220 growth, OD600, 16 h; in the data active means inhibition above about 85%;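 further: plate controls were untreated cells for no effect and reference antibiotic for full effect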
PrP 5UTR inh: inhibition of PrP 5' UTR reporter expression | cell-based PrP 5' UTR mRNA reporter, plate reader | hit rate 0.35% among 340,000 | inhibition, % (no concentration beside the values) | AID 488862; in the data active means inhibition above about 52%; further: 0 = median of the neutral control wells
PrP 5UTR single: prion 5' UTR mRNA inhibition, cherry-pick retest; shares compounds with PrP 5UTR inh; cell-based prion protein 5' UTR reporter, plate reader; inhibition, % at 2.5 µM; hit rate 48% among 1,100; AID 504592; in the data active means inhibition above about 54%; inconclusive means no clear call, values can overlap the other calls
An asterisk follows results filed as active; ? = inconclusive; · = no result shown.

SMILES | PfHsp40 yeast | Sa ugtP lethal | PrPC surface inh | CCHF vOTU inh | RN4220 kill | PrP 5UTR inh | PrP 5UTR single
Cc1ccc(C(=O)O/N=C(\N)c2ccccn2)c(C)c1 | -1 | · | 1 | -7 | · | 95* | 97*
Cc1ccc2nc(-c3ccccc3)cn2c1 | -5 | -4 | 3 | 5 | 10 | 87* | 85*
O=C(Nc1c(-c2ccccc2)[nH][nH]c1=O)c1ccccc1 | · | · | -2 | 24 | · | · | ·
Cc1ccsc1C=C1SC(=O)N(CC(=O)N2CCOCC2)C1=O | · | -7 | · | · | 2 | · | ·
O=C(Nc1nnc(-c2ccccc2)o1)NC1CCCCC1 | 0 | 17 | 3 | 1 | 3 | 78* | -23
Cc1cccc(NC(=O)NNC(=O)c2cc3ccccc3cc2O)c1C | -1 | · | -5 | 11 | · | -26 | ·
CC1OC(OC2CC(O)C3(CO)C4C(O)CC5(C)C(C6=CC(=O)OC6)CCC5(O)C4CCC3(O)C2)C(O)C(O)C1O (stereo not drawn) | -3 | · | -5 | 10 | · | 91* | 93*
CCN(CC)c1ccc(C(=C2C=CC(=[N+](CC)CC)C=C2)c2ccc(N(CC)CC)cc2)cc1 | -6 | 36 | -143 | 26 | 45 | 52* | ?
COC1=CC2C3=C(C(NC(C)=O)CCc4cc(OC)c(OC)c(OC)c43)C2C1=O (stereo not drawn) | · | -4 | · | · | 3 | · | ·
CC1CN(C)C(C)CC1=NOc1ccccc1[N+](=O)[O-] (stereo not drawn) | · | -14 | · | · | 0 | · | ·
Cc1cc(C(=O)N2CC=C(c3ccccc3)CC2)c2ccccc2n1 | 0 | 0 | 19 | 4 | -2 | 52* | 74*
Oc1c(Cl)c(Cl)c2ncccc2c1Cl | -1 | 5 | -10 | 11 | 25 | -10 | ·
CCc1nnc(NN=Cc2ccc(OC(C)=O)c(OC)c2)n1N | · | 9 | · | · | 6 | · | ·
O=C(CNS(=O)(=O)c1ccccc1Br)OCC(=O)N1CCc2ccccc21 | 1 | 3 | -2 | 7 | 9 | -10 | ·
CC[C@@H]1C(c2ccccc2)=NN(c2ccccc2)[C@H]1C(=O)N1CCOC1=O | 0 | 5 | 11 | 22 | 2 | 62* | -36
O=C(C1CC=CC2CCN(C3CCCCC3)C(=O)C21)N1CCN(c2ccccc2)CC1 (stereo not drawn) | · | 2 | · | · | 7 | · | ·
CCOc1ccccc1C1C2=C(COC2=O)Nc2cc3c(cc21)OCO3 (stereo not drawn) | 0 | -2 | 10 | -12 | 4 | 64* | 82*
COc1ccc(-c2oc3c4c(cc(OC)c3c(=O)c2CC=C(C)C)OC(C)(C)C=C4)c(OC)c1 | · | 7 | · | · | -2 | · | ·
CCn1c(=O)c(C(=O)Nn2c(C)nc3ccccc3c2=O)c(O)c2ccccc21 | 5 | 12 | 3 | 5 | 44 | -9 | ·
C[C@@H]1O[C@@H](O[C@H]2C[C@@H](O)[C@]3(CO)[C@H]4[C@H](O)C[C@]5(C)[C@@H](C6COC(=O)C6)CC[C@]5(O)[C@@H]4CC[C@]3(O)C2)[C@H](O)[C@H](O)[C@H]1O (stereo partly drawn) | 0 | · | 4 | 5 | · | 59* | 70*
C=CCNC(=O)C1CCN(C(=O)c2ccc(-c3ccccc3)cc2)CC1 | 1 | 5 | -6 | -9 | 5 | 60* | ?
CCOC(=O)Cc1csc(NC(=O)c2cccs2)n1 | 0 | -12 | 7 | -19 | -1 | -54 | ·
O=C(Nc1cccnc1)OC1CCCCC1 | 1 | 0 | 3 | -17 | 5 | 75* | -36
Oc1ccc(-c2csc(Nc3ncccn3)n2)c(O)c1 | 1 | -4 | 9 | -4 | 8 | -74 | ·
Nc1nc(-c2nonc2N)no1 | -1 | 11 | -3 | -4 | 2 | 71* | -20
SMILES | PfHsp40 yeast | Sa ugtP lethal | PrPC surface inh | CCHF vOTU inh | RN4220 kill | PrP 5UTR inh | PrP 5UTR single
Nc1ccc(-c2ncc(-c3ccccc3)o2)cc1 | 0 | -1 | 10 | -351 | 6 | 76* | 64*
Cc1cc(NC(=O)C(=O)NCCN2CCN(C(=O)c3cccs3)CC2)ccc1Br | 2 | 7 | -4 | 1 | 4 | 10 | ·
Cn1nnnc1SCC(=O)N1CCN(S(=O)(=O)c2ccccc2)CC1 | 0 | 4 | -8 | -10 | 0 | 71* | -22
Nc1ccc(Oc2cccc(Oc3ccc(N)cc3)c2)cc1 | 0 | · | 10 | 1 | · | 67* | 75*
CCOc1ccccc1NC(=O)c1nc(S(=O)(=O)Cc2ccccc2)ncc1Cl | 0 | 57 | -4 | 5 | 37 | -15 | ·
COc1ccc2[nH]c(-c3cccc(F)c3)cc(=O)c2c1 | 1 | -1 | -1 | -19 | -1 | 62* | 92*
